hgDAF12 agonist: agonists of H. glycines DAF-12 nuclear receptor | HEK293 GAL4-hgDAF12 UAS-luciferase reporter, agonist luminescence; normalized to butyrate control | activation, % at 6.8 µM | hit rate 1.8% among 370,000 | AID 687014;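 active means activation above a cutoff set at the mean of all screened compounds plus 3 SD, cut at about 10% in these data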
hcDAF-12 act: activates DAF-12 receptor from parasite H. contortus. HEK293 hcDAF-12 lit1-tk-luc reporter, luminescence; 0% DMSO, 100% Δ7-dafachronic acid. activation, % at 6.8 µM. hit rate 1.4% among 370,000. AID 652067;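 active means activation above the mean of all tested compounds plus 3 SD, cut at about 5.5% in these data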
DAX1 inh-1: NR0B1 (DAX1) inhibition; P51843; AID 504766; inhibition, % at 6.75 µM; hit rate 0.99% among 340,000; HEK293 Gal4-DAX1 luciferase reporter, luminescence;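 active means inhibition above the mean over all tested compounds plus 3 SD, cut at about 4.2% in these data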;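 further: inhibition shows as a rise in luminescence from relieved DAX1 repression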
ssDAF-12 act: activators of S. stercoralis DAF-12 nuclear receptor | HEK293 ssDAF-12/GRIP1 lit1-tk-luc reporter, luminescence; % of 3 µM dafachronic acid response | activation, % at 6.8 µM | hit rate 1% among 370,000 | AID 652126;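 active means activation above the mean over all tested compounds plus 3 SD, cut at about 0.9% in these data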
AHR act: activates the human aryl hydrocarbon receptor | hit rate 2.5% among 320,000 | AID 2796 | P35869 | AHR-responsive luciferase reporter cells, luminescence | activation, % at 5 µM; in the data active means activation above about 47%
Target sequence (P35869 whole entry, looked up): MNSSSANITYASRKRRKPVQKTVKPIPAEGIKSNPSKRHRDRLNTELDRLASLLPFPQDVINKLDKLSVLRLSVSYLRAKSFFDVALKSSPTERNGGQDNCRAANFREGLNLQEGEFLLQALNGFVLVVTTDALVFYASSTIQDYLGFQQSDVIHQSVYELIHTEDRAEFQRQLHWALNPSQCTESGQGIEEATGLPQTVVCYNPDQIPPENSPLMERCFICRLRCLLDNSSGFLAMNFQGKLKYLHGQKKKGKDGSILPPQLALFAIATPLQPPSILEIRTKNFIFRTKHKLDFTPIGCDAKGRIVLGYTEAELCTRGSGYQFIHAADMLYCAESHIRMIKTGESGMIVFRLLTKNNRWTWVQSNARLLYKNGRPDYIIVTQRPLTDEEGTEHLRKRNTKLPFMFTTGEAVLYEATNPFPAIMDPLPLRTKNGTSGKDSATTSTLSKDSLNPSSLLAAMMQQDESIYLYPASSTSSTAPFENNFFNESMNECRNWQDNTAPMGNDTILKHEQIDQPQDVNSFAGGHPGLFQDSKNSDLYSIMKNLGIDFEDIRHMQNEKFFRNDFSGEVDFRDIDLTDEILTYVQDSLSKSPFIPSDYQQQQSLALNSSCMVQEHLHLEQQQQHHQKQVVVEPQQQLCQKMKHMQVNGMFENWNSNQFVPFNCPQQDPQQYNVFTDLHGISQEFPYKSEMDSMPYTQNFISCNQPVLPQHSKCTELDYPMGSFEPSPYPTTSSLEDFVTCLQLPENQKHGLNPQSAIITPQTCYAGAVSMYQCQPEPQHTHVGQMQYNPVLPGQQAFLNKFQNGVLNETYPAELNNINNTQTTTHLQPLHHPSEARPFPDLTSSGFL
DAX1 inh-2: DAX1 (NR0B1) inhibition, primary screen; inhibition, % at 6.8 µM; HEK293T StAR-luciferase reporter, SF-1/DAX-1 repression relief; hit rate 1.1% among 370,000; AID 652010;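 active means inhibition above the mean over all tested compounds plus 3 SD, cut at about 3.6% in these data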;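 further: higher inhibition means more luminescence from relief of DAX-1 repression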
A number is an active result; - = inactive; . = no result given. Compounds with a hit are over-represented: about 5.7% of the library has one in this group of screens.

SMILES | hgDAF12 agonist | hcDAF-12 act | DAX1 inh-1 | ssDAF-12 act | AHR act | DAX1 inh-2
COc1cccc(OC)c1C(=O)Nc1nnc(-c2cccs2)s1 | - | - | - | - | - | -
COc1ccc(N2CCN(C(=O)[C@@H]3CCCN3C3=NS(=O)(=O)c4ccccc43)CC2)cc1 | - | - | - | - | - | -
Clc1cccc(Cc2c(-c3ccco3)nc3ccc(Br)cn23)c1 | - | - | . | 1.9 | . | -
CCCC(=O)Nc1cc(Cl)ccc1C | - | - | 6.5 | - | - | -
O=C(O/N=C1/CCCc2occc21)c1ccccc1 | - | - | - | - | - | -
CCC(=O)Nc1ccc(C(=O)CSc2nc3ccccc3cc2CC)cc1 | - | - | - | - | 50.7 | -
Fc1ccccc1-c1nc(-c2ccc(-c3nn[nH]n3)cc2)no1 | - | - | - | - | - | -
O=C(COC(=O)CN1C(=O)NC2(CCCC2)C1=O)Nc1c(Cl)cccc1C(F)(F)F | - | - | - | - | - | -
COc1ccc(C(C)(C)C)cc1NC(=O)c1ccccc1-n1cnnn1 | - | - | - | - | - | -
CC[C@]12c3[nH]c4cc(CCC(=O)N(C)C)ccc4c3CCN1C(=O)[C@@H](CC(=O)NC/C=C(\C)CCC=C(C)C)C[C@@H]2C(=O)N1CCN(C(=O)c2ccco2)CC1 | . | . | - | . | . | .
COc1ccc(CC(=O)Nc2cc3oc4ccccc4c3cc2OC)cc1 | 12 | - | - | - | - | -
CC(C)(C)OC(=O)N/N=C\c1ccc(OC(=O)c2ccco2)cc1 | 11.3 | 6.2 | - | - | - | -
N#Cc1sc(NCc2ccccn2)nc1Cl | - | - | - | - | - | -
Cc1ccc(SC[C@H](CC(C)C)N2CCN(CCc3ccccc3)CCC2=O)cc1 | - | - | - | - | . | -
O=C(COc1nncc2ccccc12)Nc1ccc(F)c(F)c1 | - | - | 5.7 | - | - | -
CC(C)[C@H](NC(=O)C1CC(=O)N(c2ccc3c(c2)OCCO3)C1)C(=O)NC1CCCC1 (some centres not stated) | - | - | - | - | - | -
CC(C)NC(=O)N(C)C[C@H]1Oc2ccc(NC(=O)Nc3ccc(C(F)(F)F)cc3)cc2C(=O)N([C@H](C)CO)C[C@@H]1C | - | - | - | - | - | -
CN(C)C(/C=C/Nc1cccc([N+](=O)[O-])c1)=C(C#N)C#N | - | - | - | - | - | -
Cc1cc(C)n2c(Nc3c(C)cccc3C)c(CC(C)C)nc2n1 | - | - | . | - | . | -
Cn1c(=O)c(-c2cc(=O)[nH][nH]2)c(O)c2ccccc21 | - | 6.2 | . | - | 51 | -
Cc1ccc(C(=O)C(OC(=O)CCC(=O)Nc2cccc(C)c2)c2ccccc2)cc1 (configuration not stated) | - | - | 4.7 | - | - | -
Cn1c(O)c(N=NC(=O)CNC(=O)c2ccccc2)c2ccccc21 | - | - | - | - | - | -
N#CC1=C(N)Oc2c(O)cc3ccccc3c2C1c1ccsc1 (configuration not stated) | - | - | - | 6.0 | - | -
COc1cc2c(cc1NC(=O)c1ccncc1)oc1ccccc12 | . | . | - | . | 64 | .
CCO[C@@H]1OC(C(N)=O)=C[C@H](C2CCCCC2)[C@H]1CCCO | - | - | 4.3 | - | - | -
SMILES | hgDAF12 agonist | hcDAF-12 act | DAX1 inh-1 | ssDAF-12 act | AHR act | DAX1 inh-2
CC(C)CN(C)C(=O)CCc1nnc(Cc2cccc(C(F)(F)F)c2)o1 | 11 | - | - | - | - | -
CCOc1ccc(OCC)c(NC(=O)CCSCCc2ccccn2)c1 | - | - | 4.3 | - | - | -
Cc1cc(NC(=O)CSc2nnc(-c3ccc4c(c3)OCCO4)o2)no1 | - | - | - | - | - | 3.9
CCCNCc1nnc(-c2ccccc2Cl)o1 | - | - | - | - | - | -
O=C(CSc1nc2ccccc2nc1N1CCCC1)N1CCN(C(c2ccccc2)c2ccccc2)CC1 | - | - | . | - | . | -
Cc1ccc(Nc2nc3c(c(=O)[nH]2)CCCC3)cc1 | - | - | - | - | - | -
Cc1ccc(C2NC(=O)c3ccccc3N2)c(C)c1 (configuration not stated) | - | - | - | - | . | -
O=C(Nc1nc2ccsc2c(=O)s1)c1ccco1 | - | - | . | - | - | -
Clc1cccc(/C=N/Nc2nnc(Cl)c3ccccc23)c1 | - | - | - | - | 50 | -
Cc1ccccc1NC(=O)c1ccc2ccccc2c1 | - | - | 5.0 | - | - | -
Cc1ccc(C(=O)/C=C/Nc2cccc([N+](=O)[O-])c2)o1 | 11 | 5.8 | - | - | - | -
COc1ccc(NC(=O)CSc2nnc(-c3ccc(F)cc3)o2)cn1 | - | - | - | - | - | 4.0
CCOc1ccccc1Nc1nc2ccccc2[nH]1 | - | - | - | - | 50.1 | -
CCOc1ccc2c(c1)c1nc3ccccc3nc1n2C | - | - | - | - | . | -
O=c1c2ccccc2nc(COc2ccccc2)n1/N=C/c1cn[nH]c1-c1ccccc1 | - | - | - | - | - | -
c1ccc(-c2ccccc2-c2nc(-c3cccnc3)no2)cc1 | - | - | - | - | - | -
COc1cc(/C=C/c2nc3ccccc3c(=O)[nH]2)cc(OC)c1OC | - | - | - | - | - | -
O=C(COc1ncnc2ccc(Br)cc12)Nc1ccc(N2CCOCC2)cc1 | - | - | - | - | - | -
COc1ccc2[nH]cc(/C=C/C(=O)c3ccccc3)c2c1 | 11 | - | - | - | - | -
O=c1[nH]c(Nc2nc3ccccc3o2)nc2c1CCCC2 | - | - | - | - | 55 | -
O=C(Cc1ccc([N+](=O)[O-])cc1)c1ccc(O)cc1O | - | - | - | - | - | -
COc1cccc(NC(=O)c2ccccc2-c2ccccc2C(=O)O)c1 | - | 6.0 | - | - | - | -
Cc1cccc(NC(=O)Nc2ccc3c(c2)CCC3)c1 | - | - | - | - | - | 4.1
COc1cc(OC)c(C(=O)Nc2cc(Cl)ccc2-n2cncn2)cc1OC | - | - | - | - | 59 | -
Cc1cc(-c2nnc(CCC(=O)N3CCN(Cc4cccc(F)c4)CC3)o2)c(C)o1 | - | - | 6.3 | - | - | -
SMILES | hgDAF12 agonist | hcDAF-12 act | DAX1 inh-1 | ssDAF-12 act | AHR act | DAX1 inh-2
COc1cccc(C(=O)OCC(=O)Nc2nnc(-c3ccccc3)o2)c1 | - | - | 5.3 | - | - | -
CCN(CC)S(=O)(=O)c1ccc(N=Nc2cc(C)cc(Br)c2O)cc1 | - | - | - | - | - | -
Cc1c(C(=O)O)sc(S(=O)(=O)N2CCN(C(=O)CCc3ccccc3)CC2)c1C(=O)O | - | - | - | - | . | -
S=C(NCc1ccccn1)Nc1ccccc1Cl | - | 5.6 | - | - | - | -
COc1ccc(OC)c(/C=C/C(=O)N(C)CC(=O)Nc2ccc(N3CCOCC3)cc2)c1 | - | - | - | - | - | -
O=C(Nc1ccc(C(F)(F)F)cc1)c1cccnc1N1CCOCC1 | - | - | - | - | 61 | -
CN(C)c1ccc(NC(=O)CCn2c(=S)oc3ccccc32)cc1 | - | - | - | - | 59 | -

Compound activity: PubChem BioAssay, The Scripps Research Institute Molecular Screening Center
